Assay results taken from PubChem BioAssay.
Activity calls are given as the source filed them.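 The calls were made as follows: active = visually confirmed hit in the image check and inhibition above 20%; inconclusive = visually confirmed hit but inhibition not above 20%; inactive = no visual hit in the image check.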

Assay: inhibitors of E-selectin induction by TNFa, primary screen, imaging, HUVEC, immunofluorescence, MLSMR starter and 10KST1 sets (AID 487);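 as to inhibition: signal is fraction of cell area covered by stained E-selectin grains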;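 as to nuclei count: 100% = median nuclei count of all wells on the same plate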
Details: HUVEC TNFalpha-induced E-selectin immunofluorescence imaging, at 2 µM; inhibition: stronger effect = higher value; nuclei count: measured here: cell number, toxicity

| Structure (SMILES) | nuclei count [%] | inhibition |
| --- | --- | --- |
| Cc1ccc(C)c(S(=O)(=O)NCc2ccc(C(=O)N3CCN(C)CC3)cc2)c1 | 106 | -101% (inactive) |
| COc1ccc(S(=O)(=O)N2CCN(C3CCCCCCC3)CC2)cc1 | 108 | -8.4% (inactive) |
| O=C1NCCCc2c1no[n+]2[O-] | 107 | -31.3% (inactive) |
| Cc1ccc(S(=O)(=O)Cc2ccc(C(=O)NCCCN3CCN(C)CC3)o2)cc1 | 115 | 22.2% (inactive) |
| COC(=O)c1[nH]c2cccc(C)c2c1NC(=O)CN1CCCc2ccccc21 | 100 | -47.3% (inactive) |
| Cc1ccccc1NC(=O)c1ccc(NC(=O)c2ccco2)cc1 | 113 | -30.5% (inactive) |
| CCC(C)OC(=O)n1ccc(C(=O)Nc2nccs2)n1 (stereo not given) | 131 | -79.6% (inactive) |
| O=C(CCCn1c(=O)c2sccc2n(Cc2ccc(F)cc2)c1=O)NCc1ccco1 | 106 | -40.1% (inactive) |
| O=C(Nc1ccc(CN2CCCCC2)cc1)c1ccc2c(c1)OCO2 | 73.6 | -0.6% (inactive) |
| COc1cc(C(=O)N2c3ccccc3CC2C)cc(OC)c1OC (stereo not given) | 113 | -13.9% (inactive) |
| COC(=O)c1ccc(CSc2ncnc3c2nnn3-c2ccc(OC)cc2)o1 | 113 | -43.8% (inactive) |
| Cc1ccc2nc(CSc3nnc(-c4ccco4)n3-c3ccccc3)cc(=O)n2c1 | 201 | -175% (inactive) |
| Cc1nc(-c2cnn(-c3ccccc3)c2)c2cc(C)oc2n1 | 159 | -48.6% (inactive) |
| COC(=O)CN1C(=O)C2(C(C#N)=C(N)Oc3c2c(C)nn3-c2ccccc2)c2ccccc21 (stereo not given) | 97.4 | 18.6% (inactive) |
| CC(=O)c1c(C)nc(C)nc1NC(=O)Cc1ccccc1 | 84.4 | 2.9% (inactive) |
| O=C1c2ccccc2C(=O)N1OCc1ccccc1 | 126 | -71.8% (inactive) |
| CS(=O)(=O)N(CC(=O)NCc1ccccn1)c1ccc2c(c1)OCCO2 | 78.9 | 26% (inactive) |
| CCOc1ccc(NC(=O)CN2CCN(CC(=O)Nc3ccc(F)c(F)c3)CC2)cc1 | 99.8 | -60.2% (inactive) |
| CCNC(=O)Cn1cnc2c1c(=O)n(C)c(=O)n2C | 106 | 7.8% (inactive) |
| COc1ccccc1C(=O)Nc1c2c(nn1-c1cccc(C)c1C)CS(=O)(=O)C2 | 106 | -51.3% (inactive) |

| Structure (SMILES) | nuclei count [%] | inhibition |
| --- | --- | --- |
| COc1ccc(-c2nc(N)nc(C)c2Oc2ccccc2Br)c(O)c1 | 85.6 | -64.3% (inactive) |
| CCc1ccc(NC(=O)c2cc(-c3ccco3)on2)cc1 | 93.1 | 6.4% (inactive) |
| CCOC(=O)N1CCC(N(C(=O)Nc2ccc(Cl)c(Cl)c2)C(C)CC)CC1 (stereo not given) | 118 | -44% (inactive) |
| Cc1ccc(C)c(-n2c(Cc3cc(=O)[nH]c(=O)[nH]3)nnc2SCC(=O)NCc2ccco2)c1 | 64 | 65.5% (active) |
| CC(C)(C)OC(=O)N1CCOCCOCCN(C(=O)OC(C)(C)C)CCOCCOCC1 | 119 | -90.1% (inactive) |
| O=C(Nc1ccc(N2CCCC2=O)cc1)c1cccc(F)c1 | 71.5 | -11.4% (inactive) |
| CCOC(=O)C1CCN(Cc2ccc(C(=O)OC)cc2)CC1 | 85.6 | 4.3% (inactive) |
| COc1ccc(OCC(=O)N2CCN(C(=O)c3cccs3)CC2)cc1 | 124 | -51.4% (inactive) |
| Cn1cnnc1SCC(=O)NCc1cccc(C(F)(F)F)c1 | 118 | -95.6% (inactive) |
| COC(=O)Cn1c(C)nc2c(sc3nc(C)cc(C)c32)c1=O | 100 | 16% (inactive) |
| CC1=C(C#N)C(=O)NC(C)(C)C1 | 109 | 6.4% (inactive) |
| Cn1c(=O)c(C(=S)NC(=O)C2CC2)c(N)n(Cc2ccccc2)c1=O | 141 | -77.3% (inactive) |
| CCCc1[nH]nc2c1C(c1cccc(OC(=O)c3ccco3)c1)C(C#N)=C(N)O2 (stereo not given) | 96.7 | 35.2% (inactive) |
| CC(C)c1ccc(-c2nc(N3CCCCC3)[nH]c(=O)c2C#N)cc1 | 107 | -48.9% (inactive) |
| Cn1cc(CC(=O)Nc2cccc(C#N)c2)c2ccccc21 | 97.2 | 13.7% (inactive) |
| CCCN(CCC)CCNC(=O)C(NS(=O)(=O)c1ccc2c(c1)CCC(=O)N2)c1ccccc1 (stereo not given) | 112 | -17.1% (inactive) |
| O=c1c2ccccc2sn1-c1ccc(S(=O)(=O)N2CCCCC2)cc1 | 83.7 | 53.4% (inactive) |
| Cc1ccc(-n2c(=O)[nH]c3c(C(N)=O)nc(CC(C)C)nc32)cc1 | 98.1 | 6.3% (inactive) |
| CN1CCN(C(=O)CN(Cc2ccc(Cl)cc2)S(C)(=O)=O)CC1 | 110 | -25% (inactive) |
| CCOC(=O)c1sc(NC(=O)CSc2nnc(-c3ccco3)n2CC)c(C(=O)OCC)c1C | 92.7 | -27.8% (inactive) |
